Laboratory results: PubChem BioAssay (NCATS)
Inconclusive results are not listed. Calls of active or inactive are those of the source. Calls follow the shape of the dose curve; as a rule, active = well fitted curve in either direction with a large enough effect (not every such curve was filed as active); inconclusive = small, poorly fitted or top-dose-only effect, or another doubt; inactive = flat fitted curve, though single readings scatter.

Target: Mitogen-activated protein kinase 10 (Mus musculus) (UniProt Q61831)
Experiment: JNK3 AlphaScreen Assay (AID 530);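 also: kinase came from lysate of stimulated human HepG2 cells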
Conditions: JNK3 lysate, c-Jun phosphorylation; series mostly up to 57.1 µM
Excerpt: NIH Chemical Genomics Center [NCGC]
NIH Molecular Libraries Screening Centers Network [MLSCN]
The c-jun N-terminal kinase (JNK) family are serine/threonine protein kinases that phosphorylate c-jun, a component of the transcription factor […] (AP-1). JNK kinases are members of the mitogen-activated protein kinase family including the extracellular regulated kinases and p38 kinases. Three JNK genes (JNK 1, 2, and 3) have been identified in humans so far. JNK1 and JNK2 have a broad distribution and JNK3 is primarily found in neuronal tissues and cardiac myocytes.
JNK3 has been under consideration as a target for the treatment of neurodegenerative disorders. […] JNK pathway is also involved in pathological process in a mouse model of Parkinson's disease (Xia et al., 2001).
Given these potential tissue distributions and links to neuroprotection, JNK3 inhibitors should provide useful investigational tools to study the role of this kinase in several diseases including, arthritis, stroke, myocardial infarction, ischemic injury and Parkinson's disease.
A homogeneous AlphaScreen is developed to measure the activity of JNK3. AlphaScreen is a two bead-based proximity-dependent chemical energy transfer luminescent assay platform. The phosphorylation of a biotinylated c-jun substrate by JNK3 can be detected with an antibody raised against phosphorylated c-jun. This process brings streptavidin donor beads and Protein-A acceptor beads to within a proximity range of <200 nm, and subsequently lead a chemical luminescent reaction upon exciting donor beads with 680 nm laser excitation light. Inhibition of JNK3 activity by small molecules and subsequent decrease in the antibody binding to biotinylated c-jun could attenuate or abolish this chemical luminescent reaction.
Yang DD, Kuan CY, Whitmarsh AJ, Rincon M, Zheng TS, Davis RJ, Rakic P and Flavell RA (1997) Absence of excitotoxicity-induced apoptosis in the hippocampus of mice lacking the Jnk3 gene. Nature 389:865-870. [PMID: 9349820]
Herdegen T, Claret FX, Kallunki T, Martin-Villalba A, Winter C, Hunter T, and Karin M (1998) Lasting N-terminal phosphorylation of c-Jun and activation of c-Jun N-terminal kinases after neuronal injury. J.Neurosci. 18:5124-5135. [PMID: 9651196]
Xia XG, Harding T, Weller M, Bieneman A, Uney JB and Schulz JB (2001) Gene transfer of the JNK interacting protein-1 protects dopaminergic neurons in the MPTP model of Parkinson's disease. Proc.Natl.Acad.Sci.U.S.A. 98:10433-10438.
NCGC Assay Protocol Summary:
GST-cJun (1-79) (Stratagene, La Jolla CA, #205145) was biotnylated by PerkinElmer (PerkinElmer-BioSignalInc. Montreal, Canada) and was detectable by the streptavidin Donor beads. Anti-(phospho)cJun (Ser73) antibody was from UpState (Charlottesvilles, VA, #06-659). JNK3-containing lysates were generated from HepG2 cells and pre-activated by interleukin1-beta and tumor necrosis factor alpha. All reagents were stored at -20 C before using. Phosphorylated biotinylated-GST-cJun was recognized by Anti-(phospho)cJun (Ser73) antibody and this process brings acceptor and donor beads together. Therefore JNK3 phosphorylation of cJun can be measured by Alpha reading by EnVision (PerkinElmer, Boston, MA).
The composition of kinase buffer was (in mM) 20 tris- HCl (pH 7.6) 10 MgCl2, 1 DTT, and 0.1 Na3VO4 and 0.01% Tween-20. Beads were diluted in detection buffer containing (in mM) 20 tris-HCl (pH 7.7), 20 NaCl and 80 EDTA and 0.3% BSA. The assay was performed at room temperature. All compounds were screened as titrations from 0.6 nM to 46 uM final concentration. The assay was performed in 1536-well format (white solid bottom and untreated) as follows:
Sequence,Parameter,Value,Description
1,Reagent,3 uL,Biotin-GST-cJun, Anti-(phospho)cJun and pre-activated JNK3-containing lysates
2,Compound,23 nL,Final concentration was 0.6nM to 46uM
3,Time,15 minutes,Room Temperature
4,Reagent,1 uL,ATP final concentration 10uM
6,Reagent,0.5 uL,2ng/well bead mixture
[…]

outcome, inactive:
COC(=O)c1ccc(C(/C=C/[C@@H](C)C(=O)NCCc2c[nH]c3ccccc23)NC(=O)OCc2ccccc2)cc1 (stereo not given in full), CC1(C(=O)NCc2cc(F)cc(C(F)(F)F)c2)C=CC2(CCCCC2)N1C(=O)c1ccccc1 (stereo not given), COC(=O)CNC(=O)[C@@]1(C)C=C[C@@H](Cc2ccccc2)N1C(=O)OC, C[C@]1(C(=O)NCCN2CCOCC2)C=C[C@@H](Cc2ccccc2)N1C(=O)c1ccccc1, COC(=O)[C@@]1(Cc2ccc(OC)cc2)[C@H]2c3cc(C(=O)N4CCCC4)n(CCc4ccc(O)c(O)c4)c3C[C@H]2CN1C(=O)c1ccccc1, O=C(N[C@@H](c1ccccc1)[C@@H]1C[C@H]1C(=O)NCc1ccccc1)OCc1ccccc1, COC(=O)N1[C@H](C)C=C[C@]1(Cc1ccccc1)C(=O)OC, COC(=O)[C@@]1(Cc2ccccc2)[C@H]2c3cc(C(=O)N4CCCC4)n(CCO)c3C[C@H]2CN1C(=O)c1ccccc1, COC(=O)[C@@]1(Cc2ccc(OC)cc2)[C@H]2c3cc(C(=O)N(C)C)n(Cc4cccc5ccccc45)c3C[C@H]2CN1C(=O)c1ccccc1, COC(=O)[C@@]1(Cc2ccc(OC)cc2)[C@H]2c3cc(C(=O)N4CCCC4)n(Cc4cc(C)n(C)n4)c3C[C@H]2CN1C(=O)c1ccccc1, COC(=O)[C@@]1(Cc2ccc(OC)cc2)[C@H]2c3cc(C(=O)N(C)C)n(CCO)c3C[C@H]2CN1C(=O)c1ccccc1, COC(=O)N1CC=CC1(C)C(=O)NCc1cc(F)cc(C(F)(F)F)c1 (stereo not given), COC(=O)c1ccc(C(/C=C/[C@@H](C)C(=O)N(C)Cc2ccccc2)NC(=O)OCc2ccccc2)cc1 (stereo not given in full), CNC(=O)C1(C)C=CC2(CCCCC2)N1C(=O)OC (stereo not given), COC(=O)[C@@]1(Cc2ccccc2)[C@H]2c3cc(C(=O)N(C)C)n(Cc4ccc(O)c(OC)c4)c3C[C@H]2CN1C(=O)c1ccccc1, COC(=O)[C@H]1C[C@@H]1[C@H](NS(=O)(=O)c1ccc2ccccc2c1)c1ccccc1, COC(=O)[C@@]1(Cc2ccccc2)C=C[C@@H](C)N1C(C)=O, COc1ccc(CNC(=O)[C@H](C)[C@H]2C[C@]2(C)[C@H](NC(=O)OCc2ccccc2)c2ccccc2)cc1OC, CC(Cc1ccccc1)C(=O)NCC1CC1 (stereo not given), COC(=O)c1ccc(C(NC(=O)OCc2ccccc2)/C(=C/[C@@H](C)C(=O)Nc2ccc(OC)cc2)c2cccnc2)cc1 (stereo not given in full), CC(Cc1ccccc1)C(=O)N[C@@H](CO)Cc1ccccc1 (stereo not given in full), COC(=O)[C@@]1(Cc2ccc(OC)cc2)[C@H]2c3cc(C(=O)N(C)C)n(C)c3C[C@H]2CN1C(=O)c1ccccc1, CC(Cc1ccccc1)C(=O)NCc1ccncc1 (stereo not given), COC(=O)[C@@]1(Cc2ccc(OC)cc2)[C@H]2c3cc(C(=O)N(C)C)n(C[C@H](O)CO)c3C[C@H]2CN1C(=O)c1ccccc1, COC(=O)c1ccc(C(NC(=O)OCc2ccccc2)/C(=C/[C@@H](C)C(=O)NCc2ccncc2)c2cccnc2)cc1 (stereo not given in full), O=C1C(Cl)=C(NC2CCc3ccccc32)C(=O)c2ncccc21 (stereo not given), COC(=O)[C@@]1(C)C=C[C@@H](Cc2ccccc2)N1C(=O)c1ccccc1, CC1=C(C(=O)OCc2ccccc2)C(c2cccc([N+](=O)[O-])c2)NC(=O)N1CCCCCC(=O)O (stereo not given), CNC(=O)[C@@]1(Cc2ccccc2)C=C[C@@H](C)N1C(C)=O, COC(=O)c1ccc(C(NC(=O)OCc2ccccc2)/C(=C/[C@@H](C)C(=O)N[C@@H](CO)Cc2ccccc2)c2cccnc2)cc1 (stereo not given in full), C[C@@H]1C=C[C@](Cc2ccccc2)(C(=O)O)N1C(=O)c1ccccc1, COC(=O)[C@@]1(Cc2ccc(OC)cc2)[C@H]2c3cc(C(=O)N4CCCC4)n(CCN4CCOCC4)c3C[C@H]2CN1C(=O)c1ccccc1, CC(=O)N1C2(C=CC1(C)C(=O)NCCN1CCOCC1)CCCCC2 (stereo not given), COC(=O)C1(C)C=CC2(CCCCC2)N1C(=O)c1ccccc1 (stereo not given), COC(=O)[C@@]1(Cc2ccc(F)cc2)[C@H]2c3cc(C(=O)N4CCCC4)n(CCc4ccccn4)c3C[C@H]2CN1C(=O)c1ccccc1, COC(=O)c1ccc(C(/C=C/[C@@H](C)C(=O)NCc2ccc(OC)c(O)c2)NC(=O)OCc2ccccc2)cc1 (stereo not given in full), COCCNC(=O)[C@H](C)[C@H]1C[C@]1(C)[C@H](NC(=O)OCc1ccccc1)c1ccccc1, CCCCCCN(C(=O)CCCCCN1C(=O)NC(c2ccc(-c3ccccc3)cc2)C(C(=O)OCc2ccccc2)=C1C)C(C(=O)NCCCC)c1ccc(O)cc1 (stereo not given), COC(=O)Cn1c(C(=O)N(C)C)cc2c1C[C@H]1CN(C(=O)c3ccccc3)[C@@](Cc3ccc(F)cc3)(C(=O)OC)[C@@H]21, Cc1ccc(CNC(=O)[C@H]2C[C@@H]2[C@H](NP(=O)(c2ccccc2)c2ccccc2)c2ccccc2)o1
